# Measured values taken from PubChem BioAssay.
# Calls of active or inactive are those of the source.
# Key:
# [1] = test system: Plasmodium falciparum Sir2 (PF13_0152, Sir2A); assay: pfSir2 binders on small-molecule microarrays, primary screen, biochemical, small-molecule microarray, 635 nm fluorescence (AID 1098); conditions: small-molecule microarray binding, fluorescence 635 nm; higher = more signal;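 also: score merges spot fluorescence intensity with its signal-to-noise ratio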
# [2] = small-molecule microarray binders of probe aDKK1, primary screen, biochemical, biotinylated probe, 635/667 nm fluorescence (AID 1099); conditions: higher = more signal;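 also: score merges 667nm spot fluorescence with signal to noise across triplicate slides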
# [3] = small-molecule microarray binders of probe aCHRDL2, primary screen, biochemical, biotinylated probe, 635/667 nm fluorescence (AID 1100); conditions: higher = more signal
# [4] = splicing luciferase reporter signal modulators, primary screen, spliceosome inhibition project, cell-based, HEK293, splice +/- reporter (AID 1101); conditions: luminescence, 24 h, higher = more signal, called active from +8 up or from −8 down;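 also: HEK293 cells carrying a splicing-competent luciferase reporter gene; test concentration not given here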
# [5] = biological target: Fibroblast growth factor 10 (Homo sapiens) (UniProt O15520); assay: FGF10 binders on small-molecule microarrays, primary screen, biochemical, small-molecule microarray, 635 nm fluorescence (AID 1102); conditions: FGF10 binding, fluorescence 635 nm, higher = more signal
# [6] = test system: glycogen synthase kinase-3 (GSK3A per assay name; protocol says GSK3B); assay: GSK3 binders on small-molecule microarrays, primary screen, biochemical, small-molecule microarray, 635 nm fluorescence, GSK3A (AID 1103); conditions: small-molecule microarray binding, fluorescence 635 nm; higher = more signal; also: the record names both GSK3A and GSK3B
# [7] = biological target: Epidermal growth factor receptor (Homo sapiens) (UniProt P00533); assay: EGFR binders on small-molecule microarrays, primary screen, biochemical, small-molecule microarray, 635 nm fluorescence (AID 1104); conditions: EGFR binding, higher = more signal;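 also: score merges 667 nm emission intensity with spot signal to noise over triplicate slides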
# [8] = biological target: Follistatin-related protein 3 (Homo sapiens) (UniProt O95633); assay: FSTL3 binders on small-molecule microarrays, primary screen, biochemical, small-molecule microarray, 635 nm fluorescence (AID 1105); conditions: FSTL3 binding, higher = more signal;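 also: score merges emission near 667 nm and signal to noise per printed spot across three slides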
# [9] = biological target: Dickkopf-related protein 1 (Homo sapiens) (UniProt O94907); assay: DKK1 binders on small-molecule microarrays, primary screen, biochemical, small-molecule microarray, 635 nm fluorescence scan (AID 1106); conditions: DKK1 binding, higher = more signal;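 also: score merges emission near 667 nm with signal to noise over three replicate slides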
# [10] = test system: Inhibin beta A chain (activin A); assay: INHBA (activin A) binders on microarrays, primary screen, biochemical, small-molecule microarray, 635 nm fluorescence scan (AID 1107); conditions: small-molecule microarray binding, higher = more signal;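 also: mouse activin A protein probed at 4.33 µg/mL on printed slides; score merges bound-protein fluorescence near 667 nm with spot signal-to-noise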
# [11] = test system: Human papillomavirus type 1a protein E7 (residues 44-93); assay: HPV1a E7 fragment binders on microarrays, primary screen, biochemical, small-molecule microarray, residues 44-93, 635 nm fluorescence (AID 1108); conditions: small-molecule microarray binding, fluorescence 635 nm; higher = more signal;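 also: E7 fragment applied at 1 µg/mL in TBST for 1 h at 4 C; score combines spot fluorescence with its signal to noise ratio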
# [12] = modulators of HCV replicon luciferase signal, primary screen, HCV replication inhibitor project, Huh7 cells, luciferase reporter (AID 1109); conditions: 48 h, higher = more signal;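 also: huh7 hepatoma cells harbouring a luciferase neomycin HCV replicon reporter; luciferase luminescence as measure of HCV replicon replication; test concentration not given here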
# [13] = biological target: Left-right determination factor 2 (Homo sapiens) (UniProt O00292); assay: LEFTY2 binders on small-molecule microarrays, primary screen, biochemical, small-molecule microarray, 635 nm fluorescence scan (AID 1110); conditions: LEFTY2 binding, higher = more signal
# [14] = biological target: Calmodulin-1 (Homo sapiens) (UniProt P0DP23); assay: CALM1 binders on microarrays, EGTA buffer, profiling panel, biochemical, small-molecule microarray, Cy5-labelled CALM1 (AID 1111); conditions: Cy5-CALM1 binding fluorescence, higher = more signal;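 also: labelled calmodulin applied in Tris saline Tween buffer holding calcium plus EGTA and DTT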
# [15] = biological target: Calmodulin-1 (Homo sapiens) (UniProt P0DP23); assay: calcium-bound CALM1 binders on microarrays, profiling panel, artefact control for SMM control-protein annotation, biochemical, small-molecule microarray, Cy5-labelled CALM1, plus calcium (AID 1112); conditions: Cy5-CALM1 binding fluorescence, higher = more signal;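 also: score merges spot fluorescence with signal to noise from triplicate slides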
# [16] = small-molecule microarray binders of probe aWnt5a, primary screen, biochemical, biotinylated probe, 635/667 nm fluorescence (AID 1113); conditions: higher = more signal;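 also: score merges 667 nm fluorescence intensity with signal-to-noise per printed feature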
# [17] = small-molecule microarray binders of probe aShh, primary screen, biochemical, biotinylated probe, 635/667 nm fluorescence (AID 1114); conditions: higher = more signal;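 also: probe is biotin-labelled aShh protein from a stem cell growth factor screen; measures binding of labelled protein to compounds printed on the slide; score merges feature fluorescence at 667 nm with signal-to-noise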
# [18] = small-molecule microarray binders of probe aNog, primary screen, biochemical, biotinylated probe, 635/667 nm fluorescence (AID 1115); conditions: higher = more signal;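 also: probe is biotinylated aNog protein used at 0.15 µg/mL for 1 h at 4 C; z-score combines 667 nm fluorescence of each spot with its signal to noise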
# [19] = biological target: Torsin-1A-interacting protein 1 (Homo sapiens) (UniProt Q5JTV8); assay: LAP1 binders from COS7 cell lysate, primary screen, small-molecule microarray, 635/667 nm fluorescence (AID 1116); conditions: COS7-hLAP1 lysate binding, 635 nm fluorescence, higher = more signal
# [20] = biological target: Alpha-bungarotoxin (Bungarus multicinctus) (UniProt P60615); assay: alpha-bungarotoxin binders on microarray, profiling panel, artefact control for SMM control protein annotation, biochemical, small-molecule microarray, Alexa647 label, 635/667 nm fluorescence (AID 1117); conditions: alpha-BTX-A647 binding fluorescence, higher = more signal
# Sequence of Alpha-bungarotoxin (Bungarus multicinctus) (P60615 whole entry, looked up): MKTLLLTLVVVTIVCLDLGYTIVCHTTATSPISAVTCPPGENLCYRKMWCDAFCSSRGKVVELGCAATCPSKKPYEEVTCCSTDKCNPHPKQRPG
# Sequence of Fibroblast growth factor 10 (Homo sapiens) (O15520 whole entry, looked up): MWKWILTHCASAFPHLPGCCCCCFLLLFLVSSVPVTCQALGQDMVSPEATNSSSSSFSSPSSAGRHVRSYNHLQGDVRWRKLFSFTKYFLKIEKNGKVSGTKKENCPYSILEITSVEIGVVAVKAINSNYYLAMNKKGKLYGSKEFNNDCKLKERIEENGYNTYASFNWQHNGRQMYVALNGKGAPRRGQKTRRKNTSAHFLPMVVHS
# Sequence of Follistatin-related protein 3 (Homo sapiens) (O95633 whole entry, looked up): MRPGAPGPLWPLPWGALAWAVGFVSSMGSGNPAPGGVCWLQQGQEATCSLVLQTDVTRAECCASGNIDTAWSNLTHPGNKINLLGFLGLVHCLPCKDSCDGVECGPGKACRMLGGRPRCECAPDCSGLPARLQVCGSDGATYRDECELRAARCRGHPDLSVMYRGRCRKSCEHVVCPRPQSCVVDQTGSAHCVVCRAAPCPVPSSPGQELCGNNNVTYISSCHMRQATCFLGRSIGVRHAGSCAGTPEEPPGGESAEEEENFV
# Sequence of Torsin-1A-interacting protein 1 (Homo sapiens) (Q5JTV8 whole entry, looked up): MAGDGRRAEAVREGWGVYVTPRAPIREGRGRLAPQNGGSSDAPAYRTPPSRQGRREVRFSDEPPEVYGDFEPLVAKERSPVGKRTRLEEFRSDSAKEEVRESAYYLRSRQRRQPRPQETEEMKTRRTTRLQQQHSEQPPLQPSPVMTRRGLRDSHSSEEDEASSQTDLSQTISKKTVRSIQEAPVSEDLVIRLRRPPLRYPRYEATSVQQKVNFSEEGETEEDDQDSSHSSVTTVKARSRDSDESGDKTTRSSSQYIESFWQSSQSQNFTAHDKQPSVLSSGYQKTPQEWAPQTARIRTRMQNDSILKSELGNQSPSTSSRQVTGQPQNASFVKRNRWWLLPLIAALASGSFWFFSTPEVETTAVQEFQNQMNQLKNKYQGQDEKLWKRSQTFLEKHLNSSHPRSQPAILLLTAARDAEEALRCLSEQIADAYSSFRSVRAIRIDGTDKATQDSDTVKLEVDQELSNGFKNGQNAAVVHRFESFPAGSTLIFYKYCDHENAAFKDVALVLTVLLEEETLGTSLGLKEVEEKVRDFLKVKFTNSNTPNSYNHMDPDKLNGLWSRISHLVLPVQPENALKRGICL
# Sequence of Left-right determination factor 2 (Homo sapiens) (O00292 whole entry, looked up): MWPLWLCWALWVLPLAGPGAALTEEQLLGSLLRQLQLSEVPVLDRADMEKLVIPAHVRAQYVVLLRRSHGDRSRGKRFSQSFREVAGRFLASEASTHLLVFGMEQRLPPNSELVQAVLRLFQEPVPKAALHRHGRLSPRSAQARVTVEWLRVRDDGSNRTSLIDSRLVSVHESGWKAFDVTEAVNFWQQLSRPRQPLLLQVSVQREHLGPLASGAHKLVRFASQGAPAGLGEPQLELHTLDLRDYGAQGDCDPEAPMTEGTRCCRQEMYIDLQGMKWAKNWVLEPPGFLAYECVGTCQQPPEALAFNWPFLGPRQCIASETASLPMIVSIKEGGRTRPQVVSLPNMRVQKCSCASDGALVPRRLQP
# Sequence of Dickkopf-related protein 1 (Homo sapiens) (O94907 whole entry, looked up): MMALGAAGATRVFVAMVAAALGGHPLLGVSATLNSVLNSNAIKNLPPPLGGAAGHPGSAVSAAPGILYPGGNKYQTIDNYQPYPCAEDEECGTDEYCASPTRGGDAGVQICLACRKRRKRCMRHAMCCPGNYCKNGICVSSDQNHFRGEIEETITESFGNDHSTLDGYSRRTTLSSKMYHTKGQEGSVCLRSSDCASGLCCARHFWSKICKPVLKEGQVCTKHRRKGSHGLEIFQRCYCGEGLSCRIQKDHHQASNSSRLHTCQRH
# Sequence of Epidermal growth factor receptor (Homo sapiens) (P00533 whole entry, looked up): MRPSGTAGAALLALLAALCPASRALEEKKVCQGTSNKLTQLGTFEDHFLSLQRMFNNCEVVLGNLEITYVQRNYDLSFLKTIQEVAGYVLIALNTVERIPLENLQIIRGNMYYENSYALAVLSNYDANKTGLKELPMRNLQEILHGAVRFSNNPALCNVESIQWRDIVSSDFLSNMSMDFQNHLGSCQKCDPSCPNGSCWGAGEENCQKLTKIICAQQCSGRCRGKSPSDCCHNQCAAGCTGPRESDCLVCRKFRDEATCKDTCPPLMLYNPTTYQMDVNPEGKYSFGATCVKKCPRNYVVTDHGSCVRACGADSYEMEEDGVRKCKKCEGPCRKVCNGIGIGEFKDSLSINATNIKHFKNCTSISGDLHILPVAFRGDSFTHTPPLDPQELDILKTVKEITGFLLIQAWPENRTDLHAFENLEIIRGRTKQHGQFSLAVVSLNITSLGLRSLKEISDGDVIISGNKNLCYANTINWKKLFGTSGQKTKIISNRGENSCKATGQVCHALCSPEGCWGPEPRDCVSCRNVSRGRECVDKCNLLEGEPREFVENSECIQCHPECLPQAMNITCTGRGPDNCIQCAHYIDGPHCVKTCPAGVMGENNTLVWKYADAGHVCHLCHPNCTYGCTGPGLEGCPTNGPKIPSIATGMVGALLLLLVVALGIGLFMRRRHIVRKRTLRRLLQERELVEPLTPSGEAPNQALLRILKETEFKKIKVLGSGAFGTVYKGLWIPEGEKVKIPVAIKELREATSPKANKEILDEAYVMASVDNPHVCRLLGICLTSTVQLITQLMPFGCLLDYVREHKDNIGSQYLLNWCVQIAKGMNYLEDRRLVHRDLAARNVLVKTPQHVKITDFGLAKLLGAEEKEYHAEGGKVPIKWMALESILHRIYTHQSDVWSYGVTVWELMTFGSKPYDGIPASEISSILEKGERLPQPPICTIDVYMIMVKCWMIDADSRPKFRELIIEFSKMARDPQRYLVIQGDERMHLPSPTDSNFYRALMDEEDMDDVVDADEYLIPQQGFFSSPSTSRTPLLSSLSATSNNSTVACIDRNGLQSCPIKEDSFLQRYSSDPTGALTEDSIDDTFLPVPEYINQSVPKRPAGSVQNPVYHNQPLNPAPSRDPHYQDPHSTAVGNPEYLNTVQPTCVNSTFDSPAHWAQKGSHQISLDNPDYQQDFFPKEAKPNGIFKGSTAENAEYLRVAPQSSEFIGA
Compound,composite z-score [1],composite z-score [2],composite z-score [3],z-score [4],composite z-score [5],composite z-score [6],composite z-score [7],composite z-score [8],composite z-score [9],composite z-score [10],composite z-score [11],z-score [12],composite z-score [13],composite z-score [14],composite z-score [15],composite z-score [16],composite z-score [17],composite z-score [18],composite z-score [19],composite z-score [20]
O=C1C[C@@H](O)[C@@H](O)[C@@H]2[C@@H]3C(=O)N(Cc4ccccc4)C(=O)[C@@H]3CC[C@H]12,0.465,-0.0382,-0.506,-0.0414 (inactive),0.56,0.331,0.564,0.643,0.608,0.3,-0.234,-0.0156,0.804,0.0302,-0.344,-0.0869,-0.138,0.0369,0.432,0.848
C[C@H]1CC[C@H]2C(=O)O[C@H](CO)CN2[C@@H]1c1ccc(Br)cc1,-0.233,-0.198,-0.372,-0.202 (inactive),-0.111,-0.348,0.0844,-0.378,-0.106,0.829,0.33,-0.0002,0.217,-0.25,-0.445,-0.213,-0.276,-0.234,-0.138,0.126
CC(CCN1CCCCc2nc(C)c(C)cc21)=NO[C@H](C)c1cn([C@@H]2COC[C@H]2O)nn1,0.742,-0.404,-0.961,1.09 (inactive),1.23,1.16,1.61,1.43,2.15,1.21,0.421,-0.219,1.35,-0.197,-0.835,-0.222,-0.112,-0.158,0.337,1.3
CCCNC(=O)OC[C@H]1O[C@H](CCON=C[C@@H](NS(=O)(=O)c2ccc(C)cc2)[C@H](C)C=CCC(=O)OC)C=C[C@@H]1Oc1ccc(OC)cc1,-0.289,-0.0175,0.0838,-0.362 (inactive),-0.0511,-0.54,-0.147,-0.293,-0.0968,0.32,0.186,-1.65,0.65,-1.21,-1,-0.117,-0.138,-0.0312,0.247,0.0462
CCN(CC)CC(O)CN1CCCCc2nc(C)c(C)cc21 (stereo not given),-0.145,-0.33,-0.485,-1.7 (inactive),0.507,0.709,0.256,0.42,0.701,0.29,-0.0592,0.932,0.31,-0.397,-0.125,-0.129,-0.138,-0.0137,0.579,0.695
C=CC[C@@H]1C=C[C@H](ON=C2C[C@@H](O)[C@@H](O)[C@@H]3[C@@H]4C(=O)N(CC)C(=O)[C@@H]4CC[C@@H]23)[C@@H](CO)O1,-0.487,-0.428,-0.562,-1.2 (inactive),0.156,-0.653,-0.0239,-0.339,0.106,0.535,-0.573,0.0355,0.13,-0.758,-0.777,-0.131,0.116,0.0541,-0.164,-1.03
CC(C)[C@@H](OCc1ccccc1)[C@H](C)CON=C1[C@H]2CCn3c(=O)n(-c4ccccc4)c(=O)n3[C@H]2[C@H](O)[C@@H]2O[C@H]12,0.552,-0.0364,-0.562,3.43 (inactive),0.785,0.227,0.329,0.0089,1.24,0.236,0.416,-4.23,0.677,-0.404,-0.366,-0.147,-0.134,-0.124,-0.005,0.251
O=C1[C@H]2[C@H]3[C@H](O)[C@H](O)CC(=NOC[C@@H](O)COCc4ccco4)[C@@H]3CC[C@H]2C(=O)N1Cc1ccc2c(c1)OCO2,0.867,-0.387,-1.42,-0.119 (inactive),-0.454,1.3,1.15,0.9,1.47,0.506,-0.772,0.0878,1.44,-0.982,-2.03,-0.172,-0.123,-0.34,0.0886,0.0167
COC(=O)[C@H](C)NC(=O)CCC1CC(OC(=O)NCc2ccc3c(c2)OCO3)CC2(CCCC(COC(=O)NCCC(C)C)O2)O1 (stereo not given in full),0.624,-0.076,-0.434,0.0265 (inactive),0.412,0.69,0.0295,0.505,0.205,-2.25,1.37,-0.166,0.694,-0.107,-0.682,-0.0977,-0.0553,-0.0047,0.302,1.48
COc1ccc(COC(=O)NN=C2C[C@@H](O)[C@@H](O)[C@@H]3[C@@H]4C(=O)N([C@@H](C)c5ccccc5)C(=O)[C@@H]4CC[C@@H]23)cc1,0.397,0.0429,-0.305,0.158 (inactive),0.132,-0.111,0.362,0.192,0.244,0.878,-0.372,0.426,0.609,-0.213,-0.392,-0.169,0.0121,-0.288,0.51,0.0288
CCN1C(=O)[C@H]2[C@H]3[C@H](O)[C@H](O)CC(=NOC[C@@H](O)COCc4ccco4)[C@H]3CC[C@H]2C1=O,0.667,-1,-2.16,0.0809 (inactive),-0.169,0.797,0.816,0.757,1.39,1.45,0.296,-0.389,1.41,-2.21,-2.59,-0.216,-0.2,-0.878,-0.0551,-0.441
